This note sets out measurements from PubChem BioAssay (Tox21).

SMILES strings stand for the structures. Inconclusive results are not listed. Activity calls are given as the source filed them. Unless noted, calls follow the shape of the full dose curve.

A short description of test [1]: Nuclear factor erythroid 2-related factor 2/antioxidant responsive element (Nrf2/ARE) small molecule agonists: qHTS cell viability counter screen in human keratinocytes (AID 1919968; active = well fitted curve in the direction sought with a large enough effect in the repeat runs; an effect the other way counts as inactive or inconclusive; also: nearly all actives have a fitted effect of over 55% in size). An outline of the steps:
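Cells of the KeratinoSens line were plated at 1,500 per well and left for 5 h before compound transfer from DMSO stocks. After a 23 h incubation (37 C, 5% CO2), CellTiter-Fluor was added. Signal was taken as fluorescence intensity 1 h later.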

Test [2] is described as follows: Nuclear factor erythroid 2-related factor 2/antioxidant responsive element (Nrf2/ARE) small molecule agonists: luciferase reporter gene qHTS assay in human keratinocytes (AID 1919969). Also: nearly all actives have a fitted effect of over 35% in size.
The target of test [3] is Gonadotropin-releasing hormone receptor (Homo sapiens) (UniProt P30968). Put plainly: Human gonadotropin-releasing hormone receptor (GnRHR) small molecule agonists, calcium flux assay in GnRHR-HEK293 cells (AID 1920063). Also: nearly all actives have a fitted effect of over 35% in size. An outline of the steps:
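Compounds dissolved in DMSO are pin-transferred onto dye-loaded GnRHR-HEK293 cells, which were seeded 18 h before at 37 C/5% CO2. Calcium signal is read as fluorescence intensity at 1 s intervals for 3 min.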
(Calcium assays in cells follow changes in intracellular calcium, usually with a dye or a luminescent sensor.)

In test [4] the target is KiSS-1 receptor (Homo sapiens) (UniProt Q969F8). Put plainly: Human kisspeptin (KISS1R) small molecule agonists, calcium flux assay in KISS1R-HEK293 cells (AID 1920064; active = well fitted curve in the direction sought with a large enough effect in the repeat runs; an effect the other way counts as inactive or inconclusive). An outline of the steps:
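Cell line: HEK293, stable human KISS1R. Dye loading 1 h at 37 C after 18 h culture. Read: kinetic fluorescence, 480/540 nm, 3 min at 1 s intervals.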

Test [5] is described as follows: G protein-coupled receptor (GPCR) small molecule agonists, calcium flux assay: HEK293 wild type cell line counter screen (AID 1920065). The method, boiled down: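 Tox21 10K compounds, 15 concentrations each in triplicate, pin-transferred in DMSO onto dye-loaded cells; kinetic read at 480/540 nm for 3 min, 1 s intervals.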
Test [6] is described as follows: p53 small molecule agonists, cell-based qHTS assay with human liver microsomes: qHTS cell viability counter screen (AID 1963579). Also: nearly all actives have a fitted effect of over 45% in size. The method, boiled down:
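Metabolically activated exposure: compounds, human liver microsomes and NADPH (0.5 mg/mL final apiece) were added to p53RE-bla cells seeded 5 h earlier, left 16 h at 37 C, and then assessed for viability by CellTiter-Glo luminescence.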

The nature of test [7]: p53 small molecule agonists, cell-based qHTS assay with rat liver microsomes: qHTS cell viability counter screen (AID 1963580). Also: nearly all actives have a fitted effect of over 45% in size. An outline of the steps:
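Rat liver microsome (0.5 mg/mL final) and NADPH (0.5 mg/mL final) co-incubation with compounds for 16 h at 37 C on HCT-116 p53RE-bla cells; cytotoxicity taken from intracellular ATP luminescence.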
For orientation: In qHTS, concentration-response curves come from the screen itself.

Test [8] can be described thus: p53 small molecule agonists, cell-based qHTS assay: qHTS cell viability counter screen (AID 1963581). Also: nearly all actives have a fitted effect of over 45% in size. The method, boiled down: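 ATP content measured by luminescence in HCT-116 p53RE-bla cells treated 16 h at 37 C, same wells as the reporter screen.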
For test [9], the target named is 5-hydroxytryptamine receptor 2A (Homo sapiens) (UniProt P28223). Put plainly: 5-hydroxytryptamine receptor 2A (HTR2A) small molecule antagonists, cell-based qHTS assay (AID 1963586). Also: nearly all actives have a fitted effect of over 45% in size. Also: potency is read from the fitted curve at half-maximal effect. An outline of the steps:
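CHO cells stably expressing human HTR2A were plated for 18 h at 37 C, then loaded with calcium dye for 1 h. Compounds were preincubated 5 min at room temperature before DOI (4 nM solution) was added. Kinetic fluorescence was read for 3 min.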

For test [10] the target is unchanged. Put plainly: 5-hydroxytryptamine receptor 2A (HTR2A) small molecule agonists, cell-based qHTS assay (AID 1963587). Also: nearly all actives have a fitted effect of over 30% in size. The method, boiled down:
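Kinetic calcium-flux fluorescence (2 min, 1 sec intervals) after compound addition in agonist mode. HTR2A-CHO cells were cultured 18 h, then dye-loaded 1 h at 37 C.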

For test [11], the target named is Muscarinic acetylcholine receptor M1 (Homo sapiens) (UniProt P11229). Nature of the test: Cholinergic receptor muscarinic 1 (CHRM1) small molecule agonists, cell-based qHTS assay (AID 1963589). Also: nearly all actives have a fitted effect of over 35% in size. An outline of the steps: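 Homogeneous fluorescence calcium flux, agonist mode. Human M1-expressing CHO cells; compound dosed at 15 concentrations, three independent runs; signal sampled every 1 sec.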

Test [12] can be described thus: cAMP Responsive Elements (CRE) small molecule agonists, cell-based qHTS assay (AID 1963590). An outline of the steps: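 HEK 293T cells stably bearing CRE-bla were plated at 2,000 cells per well and rested 18 h. Compounds, positive controls or DMSO were added for 3 h at 37 C. LiveBLAzer B/G substrate was then loaded for 2 h at room temperature.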
Test [13] in a line: cAMP Responsive Elements (CRE) small molecule antagonists, cell-based qHTS assay (AID 1963591; active = well fitted inhibition curve with a large enough effect in the signal ratio in the repeat runs, not every such curve was filed as active; the % refers to the signal ratio). An outline of the steps:
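First, CRE-bla HEK293T cells settled 18 h at 37 C. Next, compound and 0.25 uM final NKH477 were applied for 3 h. Last, LiveBLAzer B/G substrate was loaded for 2 h at room temperature.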

Test [14] addresses Beta-2 adrenergic receptor (Homo sapiens) (UniProt P07550). Put plainly: Adrenergic beta2 receptor (ADRB2) small molecule antagonists, cell-based qHTS assay (AID 1963592). Also: series mostly up to about 92 µM; nearly all actives have a fitted effect of over 50% in size. The method, boiled down: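 Assay format: CHO-ADRB2 cells, 18-20hr seeding at 37C/5% CO2, then compound plus 1nM isoproterenol agonist mix for 0.5hr RT. Homogeneous time-resolved fluorescence cAMP detection after 1hr, expressed as 665/615 nm ratio.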

Test [15] has as its target D(2) dopamine receptor (Homo sapiens) (UniProt P14416). Nature of the test: Dopamine D2 receptor (DRD2) small molecule agonists, cell-based qHTS assay (AID 1963594). Also: nearly all actives have a fitted effect of over 35% in size. The method, boiled down:
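cAMP accumulation in DRD2-HEK293 cells measured by HTRF after 1 h detection; compounds added 10 min before NKH477 (200nM […]) forskolin-analogue stimulation, 30 min at room temperature, with Ro20-1724 present at 0.1 mM final.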

For test [16] the target is unchanged. Nature of the test: Dopamine D2 receptor (DRD2) small molecule antagonists, cell-based qHTS assay (AID 1963595; active = well fitted inhibition curve with a large enough effect in the signal ratio in the repeat runs, with a control signal flat; the % refers to the signal ratio). The method, boiled down: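 Antagonist mode in DRD2-HEK293 cells: after compound addition with 0.1 mM Ro20-1724, cells received quinpirole (12 nM) and NKH477 (200 nM) for 30 min at room temperature; HTRF cAMP read after 1 h detection.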
In test [17] the target is Muscarinic acetylcholine receptor M1 (Homo sapiens) (UniProt P11229). Put plainly: Cholinergic receptor muscarinic 1 (CHRM1) small molecule antagonists, cell-based qHTS assay (AID 1963588). Also: nearly all actives have a fitted effect of over 40% in size. An outline of the steps:
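Compounds were tested at 15 concentrations in three independent runs. Dye-loaded CHRM1-CHO cells were exposed 5 min at room temperature before stimulation by acetylcholine added at 50nM. Intracellular calcium was read kinetically on FDSS for 3 min.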

Test [18] deals with Beta-2 adrenergic receptor (Homo sapiens) (UniProt P07550). Nature of the test: Adrenergic beta2 receptor (ADRB2) small molecule agonists, cell-based qHTS assay (AID 1963593).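 Also: CHO cells stably overexpressing human ADRB2.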 An outline of the steps: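 CHO cells stably over-expressing ADRB2 were plated overnight at 37C, then dosed with compounds plus a stimulation mix containing 100uM IBMX and 25uM Ro-20-1724 for 0.5hr at room temperature. cAMP was measured by HTRF competition, 1hr.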
Beta-2 adrenergic receptor (Homo sapiens), sequence (P07550 whole entry, looked up): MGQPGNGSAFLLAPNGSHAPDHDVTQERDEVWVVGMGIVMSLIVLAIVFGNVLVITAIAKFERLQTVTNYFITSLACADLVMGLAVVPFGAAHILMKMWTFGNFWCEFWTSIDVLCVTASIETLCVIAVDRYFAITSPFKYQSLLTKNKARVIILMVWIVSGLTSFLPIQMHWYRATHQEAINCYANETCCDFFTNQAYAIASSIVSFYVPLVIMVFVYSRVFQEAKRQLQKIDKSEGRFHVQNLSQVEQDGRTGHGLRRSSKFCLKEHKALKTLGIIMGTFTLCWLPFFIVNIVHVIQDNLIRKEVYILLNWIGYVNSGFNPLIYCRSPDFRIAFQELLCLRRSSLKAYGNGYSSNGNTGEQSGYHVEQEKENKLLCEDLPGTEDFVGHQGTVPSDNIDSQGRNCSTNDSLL

D(2) dopamine receptor (Homo sapiens), sequence (P14416 whole entry, looked up): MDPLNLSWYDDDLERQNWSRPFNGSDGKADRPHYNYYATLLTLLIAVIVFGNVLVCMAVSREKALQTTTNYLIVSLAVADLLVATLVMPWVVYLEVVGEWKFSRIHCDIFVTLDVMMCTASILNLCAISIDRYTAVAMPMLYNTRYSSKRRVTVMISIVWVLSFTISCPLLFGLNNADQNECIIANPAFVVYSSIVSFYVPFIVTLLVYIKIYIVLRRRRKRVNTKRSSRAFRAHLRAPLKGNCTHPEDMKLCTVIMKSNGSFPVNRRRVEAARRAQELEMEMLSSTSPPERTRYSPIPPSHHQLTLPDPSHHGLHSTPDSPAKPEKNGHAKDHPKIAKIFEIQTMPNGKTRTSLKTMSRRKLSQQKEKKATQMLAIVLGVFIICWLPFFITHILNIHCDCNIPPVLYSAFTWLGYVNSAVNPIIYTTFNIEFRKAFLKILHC
KiSS-1 receptor (Homo sapiens), sequence (Q969F8 whole entry, looked up): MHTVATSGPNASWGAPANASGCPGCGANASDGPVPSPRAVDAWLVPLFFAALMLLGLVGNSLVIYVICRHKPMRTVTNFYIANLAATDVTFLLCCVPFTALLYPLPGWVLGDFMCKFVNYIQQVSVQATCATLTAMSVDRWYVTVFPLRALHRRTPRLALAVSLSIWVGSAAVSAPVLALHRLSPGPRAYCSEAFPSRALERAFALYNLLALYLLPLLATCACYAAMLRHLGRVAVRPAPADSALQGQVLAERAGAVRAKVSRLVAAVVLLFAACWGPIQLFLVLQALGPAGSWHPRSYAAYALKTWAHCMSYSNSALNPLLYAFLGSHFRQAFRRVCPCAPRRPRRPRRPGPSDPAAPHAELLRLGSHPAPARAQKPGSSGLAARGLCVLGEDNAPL
Muscarinic acetylcholine receptor M1 (Homo sapiens), sequence (P11229 whole entry, looked up): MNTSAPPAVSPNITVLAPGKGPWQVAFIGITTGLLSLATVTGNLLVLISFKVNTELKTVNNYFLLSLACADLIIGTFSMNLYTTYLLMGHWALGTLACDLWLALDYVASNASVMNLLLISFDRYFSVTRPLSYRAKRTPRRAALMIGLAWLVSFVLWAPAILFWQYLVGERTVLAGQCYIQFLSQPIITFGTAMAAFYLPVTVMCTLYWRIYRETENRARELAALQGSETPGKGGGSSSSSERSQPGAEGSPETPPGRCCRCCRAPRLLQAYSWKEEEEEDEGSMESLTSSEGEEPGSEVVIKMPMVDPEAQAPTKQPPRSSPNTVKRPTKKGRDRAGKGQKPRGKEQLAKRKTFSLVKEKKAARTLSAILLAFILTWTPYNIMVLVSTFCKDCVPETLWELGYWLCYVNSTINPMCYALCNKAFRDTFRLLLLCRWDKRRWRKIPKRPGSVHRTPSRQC
Gonadotropin-releasing hormone receptor (Homo sapiens), sequence (P30968 whole entry, looked up): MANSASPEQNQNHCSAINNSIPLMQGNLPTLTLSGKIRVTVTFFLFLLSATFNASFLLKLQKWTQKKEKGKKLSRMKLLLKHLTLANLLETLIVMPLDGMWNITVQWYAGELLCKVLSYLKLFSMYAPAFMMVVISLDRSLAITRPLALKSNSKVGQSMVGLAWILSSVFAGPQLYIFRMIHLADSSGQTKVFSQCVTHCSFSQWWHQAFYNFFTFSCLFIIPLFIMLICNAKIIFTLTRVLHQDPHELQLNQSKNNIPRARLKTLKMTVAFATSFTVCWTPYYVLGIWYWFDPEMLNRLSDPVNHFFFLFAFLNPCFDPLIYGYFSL
5-hydroxytryptamine receptor 2A (Homo sapiens), sequence (P28223 whole entry, looked up): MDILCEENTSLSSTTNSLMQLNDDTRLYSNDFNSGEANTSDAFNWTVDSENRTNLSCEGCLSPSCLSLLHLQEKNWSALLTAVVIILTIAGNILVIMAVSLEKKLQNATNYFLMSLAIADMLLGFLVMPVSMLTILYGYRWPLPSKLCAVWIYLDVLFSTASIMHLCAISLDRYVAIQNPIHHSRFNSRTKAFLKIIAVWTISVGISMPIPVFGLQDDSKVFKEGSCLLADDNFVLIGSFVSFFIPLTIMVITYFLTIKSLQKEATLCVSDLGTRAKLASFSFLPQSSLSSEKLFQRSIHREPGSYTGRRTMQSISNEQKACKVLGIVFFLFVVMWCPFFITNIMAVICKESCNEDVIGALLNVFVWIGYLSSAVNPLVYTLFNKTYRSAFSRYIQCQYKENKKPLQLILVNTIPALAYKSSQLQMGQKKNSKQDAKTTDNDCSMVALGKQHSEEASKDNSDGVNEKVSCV

Consider `COC(=O)C(C)=O`, for which the Potency entry in [1], in test [2], in [3], in [4], in test [5] and in [6] was “inactive” each time. The Potency result in [7], in test [8], in test [9], in test [10], in [11] and in test [12] was “inactive” each time. Besides, the Potency result in [13], in test [14], in test [15] and in [16] was “inactive” throughout.
On to `O=C(c1ccc(O)c(O)c1)c1ccc(O)cc1O`, for which the Potency entry in test [1], in [2], in test [3], in test [4], in test [5] and in test [6] was “inactive” in each case. The Potency result in [7], in test [8], in test [10], in [17] and in test [14] was “inactive” each time. In addition, the Potency in [9] was 47.1 µM (active).
For `COC(C)(C)OC`, the Potency entry in [1], in test [2], in test [3], in [4], in test [5] and in [6] was “inactive” each time. Besides, the Potency result in test [7], in test [8], in test [9], in test [10], in test [11] and in [12] was “inactive” each time. Besides, the Potency entry in [13], in test [14], in [15] and in [16] was “inactive” in each case.
Regarding `OC[C@H]1O[C@@H]2O[C@H]3[C@H](O)[C@@H](O)[C@@H](O[C@H]4[C@H](O)[C@@H](O)[C@@H](O[C@H]5[C@H](O)[C@@H](O)[C@@H](O[C@H]6[C@H](O)[C@@H](O)[C@@H](O[C@H]7[C@H](O)[C@@H](O)[C@@H](O[C@H]8[C@H](O)[C@@H](O)[C@@H](O[C@H]9[C@H](O)[C@@H](O)[C@@H](O[C@H]1[C@H](O)[C@H]2O)O[C@@H]9CO)O[C@@H]8CO)O[C@@H]7CO)O[C@@H]6CO)O[C@@H]5CO)O[C@@H]4CO)O[C@@H]3CO`, the Potency entry in test [1], in [2], in test [3], in [4], in [5] and in test [6] was “inactive” in each case. In addition, the Potency result in test [7], in test [8], in [9], in [10], in test [17] and in test [12] was “inactive” throughout. Further, the Potency result in test [13], in test [14], in test [18], in [15] and in test [16] was “inactive” throughout.
As to `CN1CC(=O)N2[C@H](c3ccc4c(c3)OCO4)c3[nH]c4ccccc4c3C[C@@H]2C1=O`, the Potency entry in test [1], in [2], in test [3], in [4], in [5] and in [6] was “inactive” each time. For the same compound, the Potency result in test [7], in [8], in [9], in [10], in test [11] and in test [12] was “inactive” throughout. Also, the Potency result in test [13], in test [14], in test [18], in test [15] and in test [16] was “inactive” each time.
On to `NCCCCCCNCCCCCCN`, for which the Potency result in [1], in test [2], in test [3], in test [4], in test [5] and in test [6] was “inactive” in each case. Besides, the Potency result in test [7], in [8], in test [9], in [10], in test [11] and in test [12] was “inactive” each time. Also, the Potency result in test [13], in test [14], in test [15] and in test [16] was “inactive” throughout.
As to `CC(=O)Nc1ccc(S(=O)(=O)Cl)cc1`, the Potency result in [1], in test [2], in test [3], in test [4], in [5] and in [6] was “inactive” each time. Further, the Potency result in test [7], in test [8], in [9], in test [10], in test [17] and in test [12] was “inactive” throughout. Also, the Potency result in test [13], in [14], in test [18], in [15] and in test [16] was “inactive” throughout.
